# Results filed as inconclusive are left out. A call without a number means that no potency is given here. Active and inactive are the calls of the source. The call rests on the fitted dose curve; in most records, active means well fitted curve in either direction with a large enough effect; inconclusive means small, poorly fitted or top-dose-only effect; inactive means flat fitted curve, though single readings scatter.
# Test: Total Fluorescence Confirmation Counterscreen for Inhibitors of the Interaction of Thyroid Hormone Receptor and Steroid Receptor Coregulator 2
# Conditions: Texas Red total fluorescence, TRbeta/SRC2 FP artifact counterscreen; series mostly up to 92.2 µM
# Description: NIH Molecular Libraries Probe Production Network [MLPCN] NIH Chemical Genomics Center [NCGC] MLPCN Grant: DK058080 Assay Provider: R. Kip Guy, St. Jude Children's Research Hospital NCGC Assay Overview: Thyroid receptor (TR) regulates many homeostatic processes including basal metabolism, cardiovascular function, body weight, and lipid trafficking. TR modulators are potential therapeutics for obesity and hyperlipidemias but current thyroid analogs have undesirable side effects, particularly cardiac stimulation. To identify inhibitors that specifically prevent the interaction of TR with the steroid receptor coregulator 2 (SRC2), a fluorescence polarization assay was screened. This assay detects interaction of the ligand-binding domain of human TRbeta with a Texas Red labeled SRC2 peptide, corresponding to a 20 amino acid region of the nuclear receptor interaction domain (Arnold et al., 2006). Total fluorescence (555 nm excitation and 632 nm emission) was measured to identify potential fluorescent and light absorbing compounds. Such compounds may be artifacts that interfere with the fluorescence polarization assay. This assay is a confirmation assay for AID 1479. Arnold, L. A.; Estebanez-Perpina, E.; Togashi, M.; Shelat, A.; Ocasio, C. A.; McReynolds, A. C.; Nguyen, P.; Baxter, J. D.; Fletterick, R. J.; Webb, P.; Guy, R. K. A high-throughput screening method to identify small molecule inhibitors of thyroid hormone receptor coactivator binding. Sci STKE 2006, p 13.
# NCGC Assay Protocol Summary: For screening, 5 uL/well 0.6 uM TRbeta and 20 nM SRC2 Texas Red in protein buffer (20mM Tris hydrochloride, 100mM NaCl, 10% glycerol, 1mM EDTA, 0.01% NP-40, 1mM DTT, 1uM T3 and 5% DMSO) was dispensed into black solid 1536-well plates (Grenier) using a solenoid-based dispenser. Following transfer of 23 nL compound or DMSO vehicle by a pin tool, the plates were centrifuged 15 s at 1000 RPM and incubated 5 hr at ambient temperature. The plates were read by an Envision (Perkin Elmer) to detect fluorescence polarization of SRC2 Texas Red (555 nm excitation and 632 nm emission). Data were normalized to unbound (all components except TRbeta) and bound SRC2 Texas Red controls. Total fluorescence (TF) was calculated as follows: TF = S + 2P where S and P are fluorescence readings in the parallel and perpendicular channels, respectively. In this assay, we provide % activity data for each concentration as well as potencies for the active compounds.
row,Compound,Potency
1,CC(=O)NC1N=C(C)N(c2ccccc2)C1=O (stereo not given),inactive
2,N/C(Cc1cccc2ccccc12)=N\OC(=O)c1cccs1,inactive
3,CS(=O)(=O)c1ccc(C(=O)OCC(=O)NC(=O)C2CCCCC2)cc1[N+](=O)[O-],inactive
4,C=CCSc1nnc2n(-c3ccccc3OC)c(=O)c3c4c(sc3n12)CCC4,inactive
5,CCCCOc1ccc(C(=O)CCN2CCOCC2)cc1,inactive
6,Cc1ccc(OC(=S)Nc2ccc(O)cc2)cc1,inactive
7,COC(=O)c1ccccc1-c1ccc(C(c2c(C)[nH][nH]c2=O)c2c(C)[nH][nH]c2=O)o1,inactive
8,O=c1cc(C23CC4CC(CC(C4)C2)C3)[nH][nH]1,inactive
9,Nc1cc(N)c(OCC(F)(F)F)cc1OCC(F)(F)F,inactive
10,COn1c2c(c3c4nonc4ccc31)CCCC2,inactive
11,CN1c2ccccc2C(C)(C)C12C=Nc1c(cc(N3CCOCC3)c3ccccc13)O2 (stereo not given),inactive
12,Cc1nc2ccccc2n2c(O)c(CC(=O)O)cc12,31.6 µM [fluorescent] (active)
13,COc1cc(NC(C)CCCN)c2ncccc2c1 (stereo not given),inactive
14,COc1ccc(C(=O)/C=C/Nc2ccc(S(=O)(=O)Nc3ncccn3)cc2)cc1,inactive
15,Cn1cc[nH]c1=S,inactive
16,Cc1nc2c3cc(F)ccc3n(Cc3ccccc3F)c2s1,inactive
17,CCOC(=O)c1cnc2nc(NCc3ccc(OC)c(OC)c3)[nH]n2c1=O,inactive
18,O=C(O)[C@H]1CN(CCCP(=O)(O)O)CCN1,inactive
19,CCCc1cc(=O)[nH]c(=S)[nH]1,inactive
20,CCOc1ccc(C2=Cc3cc(OC)c(OC)cc3C(=C(Cl)Cl)O2)cc1,inactive

row,Compound,Potency
1,CCOc1ccc(NC(=O)C(c2ccccn2)N(C(=O)CCl)c2ccc(F)cc2)cc1 (stereo not given),inactive
2,Cn1cc(/C=C2\SC(=S)N(NC(=O)c3ccccc3)C2=O)c2ccccc21,70.8 µM [fluorescent] (active)
3,Nc1c(C(=O)NCc2ccco2)c2nc3ccccc3nc2n1CCc1ccccc1,inactive
4,CCC(C)NC(=O)COC(=O)c1csc2c1CCCC2 (stereo not given),inactive
5,O=C(Nc1nc2ccc(Cl)cc2s1)c1ccc(N2CCCCC2)c([N+](=O)[O-])c1,inactive
6,O=c1[nH]c(Nc2ccccc2)cc2ccccc12,inactive
7,Cn1c(CCN2CCCCC2)nc2cc(NS(=O)(=O)c3ccc(Cl)cc3)ccc21,inactive
8,CCSc1ncc(Cl)c(C(=O)Nc2nc3ccc(OC)cc3s2)n1,inactive
9,Cc1cc(C)cc(OCC(=O)NCCc2nc3ccccc3[nH]2)c1,inactive
10,CN(C)c1cc(Cl)c2nonc2c1N,inactive
11,CC1=NN(c2ccc(F)cc2)C(=O)C1C(c1cccc(O)c1)c1c(C)[nH]n(-c2ccc(F)cc2)c1=O (stereo not given),inactive
12,COc1cc(C(c2c(C)[nH][nH]c2=O)c2c(C)[nH][nH]c2=O)ccc1OC(=O)c1ccccc1OC,inactive
13,CCOc1cc(C(c2c(C)[nH][nH]c2=O)c2c(C)[nH][nH]c2=O)ccc1OS(=O)(=O)c1ccc(C)cc1,inactive
14,Cc1cc2ccccc2n1CCNC(=O)C(C)Oc1ccccc1 (stereo not given),inactive
15,CN(CCO)c1nc(N)c2c(N)nc3c(c2c1C#N)CC(=O)N3C1CCCC1,inactive
16,O=C(O)/C=C/C(=O)Nc1ccc(OC(F)(F)F)cc1Br,inactive
17,CCc1ccc2c(c1)c1nc(C)sc1n2CC,inactive
18,Nc1cc(-c2ccncc2)c[nH]c1=O,inactive
19,CN1CCc2ccc3c4c2[C@]1(C)Cc1cccc(c1-4)OCO3,100 µM [fluorescent] (active)
20,C=CCNC(=O)/C(C#N)=C/c1c(C)nn(-c2ccc(Cl)cc2)c1Cl,inactive

# Source: PubChem BioAssay AID1572 (National Center for Advancing Translational Sciences (NCATS), 2009)
